Holding throughout (experiment): DAPPL (digital affinity profiling via proximity ligation, sequencing); 10 mM Tris-HCl pH 7.5, 50 mM NaCl, 1 mM DTT, 4% glycerol, room temperature, 30 min; GST-TFs on glutathione beads, 16-mer random dsDNA library, 0.1% formaldehyde crosslink after washing; high values mean tight binding
Conditions in all cases: protein: recombinant; tags: N-terminal GST; dsDNA, one strand shown

One assay addresses T1, ERF (Homo sapiens, UniProt P50548 1-548).
T1 sequence: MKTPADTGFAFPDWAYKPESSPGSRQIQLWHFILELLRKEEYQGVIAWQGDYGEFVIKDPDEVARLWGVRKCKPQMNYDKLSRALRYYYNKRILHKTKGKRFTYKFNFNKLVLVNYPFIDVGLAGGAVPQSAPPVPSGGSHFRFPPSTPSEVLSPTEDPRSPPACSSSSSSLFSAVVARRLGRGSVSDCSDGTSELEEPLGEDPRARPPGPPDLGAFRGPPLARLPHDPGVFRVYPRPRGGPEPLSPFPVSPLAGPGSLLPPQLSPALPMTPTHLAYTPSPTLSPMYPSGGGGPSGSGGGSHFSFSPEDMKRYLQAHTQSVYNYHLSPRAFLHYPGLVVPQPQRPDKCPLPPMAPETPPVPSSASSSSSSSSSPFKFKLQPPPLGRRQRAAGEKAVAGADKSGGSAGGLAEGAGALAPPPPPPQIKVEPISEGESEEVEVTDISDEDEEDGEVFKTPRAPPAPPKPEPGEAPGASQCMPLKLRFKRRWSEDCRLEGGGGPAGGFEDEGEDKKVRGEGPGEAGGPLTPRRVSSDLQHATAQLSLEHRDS
The essentials: (§1)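 Each value of binding signal is a hexamer's read frequency for a factor divided by the same hexamer's frequency in the tag-only sample. Barcoded, bead-captured GST fusions of human transcription factors made in yeast were pooled with that sample and incubated with 200 nmole of a random double-stranded 16-mer DNA library in Tris/NaCl/DTT/glycerol buffer at room temperature for 30 min. Washing, 0.1% formaldehyde crosslinking, proximity ligation, PCR and Illumina NextSeq500 sequencing followed.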

A further assay addresses T2, ETV3L (Homo sapiens, UniProt Q6ZN32 1-361).
T2 sequence: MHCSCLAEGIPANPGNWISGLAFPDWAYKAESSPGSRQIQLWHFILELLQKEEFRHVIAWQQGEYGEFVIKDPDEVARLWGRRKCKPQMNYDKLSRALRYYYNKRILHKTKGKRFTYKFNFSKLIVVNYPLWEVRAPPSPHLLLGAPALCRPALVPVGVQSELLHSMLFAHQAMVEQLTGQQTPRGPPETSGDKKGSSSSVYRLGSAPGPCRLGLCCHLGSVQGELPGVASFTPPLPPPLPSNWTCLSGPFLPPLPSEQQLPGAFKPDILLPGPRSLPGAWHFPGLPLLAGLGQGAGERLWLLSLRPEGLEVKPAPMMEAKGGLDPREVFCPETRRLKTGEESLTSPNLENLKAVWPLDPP
A digest of the protocol: as §1

Another assay deals with T3, ETS2 (Homo sapiens, UniProt P15036 1-469).
T3 sequence: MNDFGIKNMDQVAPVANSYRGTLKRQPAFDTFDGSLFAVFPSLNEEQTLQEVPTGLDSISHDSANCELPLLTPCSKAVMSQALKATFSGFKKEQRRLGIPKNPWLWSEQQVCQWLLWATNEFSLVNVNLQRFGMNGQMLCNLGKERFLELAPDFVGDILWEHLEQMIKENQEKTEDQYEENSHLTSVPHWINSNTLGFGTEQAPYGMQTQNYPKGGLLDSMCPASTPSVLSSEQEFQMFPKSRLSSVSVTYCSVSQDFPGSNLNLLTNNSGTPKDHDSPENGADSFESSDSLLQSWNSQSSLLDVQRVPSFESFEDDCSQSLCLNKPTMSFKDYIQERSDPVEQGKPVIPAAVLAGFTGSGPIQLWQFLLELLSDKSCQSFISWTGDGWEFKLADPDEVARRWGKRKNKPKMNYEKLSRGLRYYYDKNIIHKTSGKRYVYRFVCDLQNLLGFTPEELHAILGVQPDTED
The essentials: as §1

The target in another assay is T4, SPDEF (Homo sapiens, UniProt O95238 1-335).
T4 sequence: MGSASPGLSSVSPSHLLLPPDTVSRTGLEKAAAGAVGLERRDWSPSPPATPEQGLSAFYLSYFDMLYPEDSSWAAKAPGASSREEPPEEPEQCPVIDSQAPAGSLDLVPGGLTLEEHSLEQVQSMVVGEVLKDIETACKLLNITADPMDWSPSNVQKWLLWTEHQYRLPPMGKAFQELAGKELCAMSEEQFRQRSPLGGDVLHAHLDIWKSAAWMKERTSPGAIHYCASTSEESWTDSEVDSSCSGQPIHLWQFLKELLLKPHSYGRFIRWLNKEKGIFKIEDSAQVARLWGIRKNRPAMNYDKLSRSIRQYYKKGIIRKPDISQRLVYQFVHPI
The essentials:
as §1

For a further assay, the target named is T5, ETV7 (Homo sapiens, UniProt Q9Y603 1-341).
T5 sequence: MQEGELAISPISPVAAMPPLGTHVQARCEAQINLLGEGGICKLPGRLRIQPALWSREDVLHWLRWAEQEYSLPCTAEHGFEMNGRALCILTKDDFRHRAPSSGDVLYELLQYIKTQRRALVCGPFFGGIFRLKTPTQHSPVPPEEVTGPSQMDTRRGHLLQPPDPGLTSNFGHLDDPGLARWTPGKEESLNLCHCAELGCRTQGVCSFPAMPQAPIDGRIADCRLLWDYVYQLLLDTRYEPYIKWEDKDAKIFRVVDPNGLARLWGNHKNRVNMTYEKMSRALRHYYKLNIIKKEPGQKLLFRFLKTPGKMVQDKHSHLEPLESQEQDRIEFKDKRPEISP
The essentials: as §1

A further assay has as its target T6, ELF5 (Homo sapiens, UniProt Q9UKW6-2 1-255).
T6 sequence: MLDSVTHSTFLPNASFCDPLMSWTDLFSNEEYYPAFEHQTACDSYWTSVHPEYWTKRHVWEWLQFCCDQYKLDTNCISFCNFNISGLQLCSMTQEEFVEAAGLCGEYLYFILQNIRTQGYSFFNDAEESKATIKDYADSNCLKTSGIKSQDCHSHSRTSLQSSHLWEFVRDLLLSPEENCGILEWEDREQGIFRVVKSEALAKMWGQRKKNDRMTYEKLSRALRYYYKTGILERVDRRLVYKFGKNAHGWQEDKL
The essentials: as §1

The next assay addresses T7, ETV3 (Homo sapiens, UniProt P41162-2 1-143).
T7 sequence: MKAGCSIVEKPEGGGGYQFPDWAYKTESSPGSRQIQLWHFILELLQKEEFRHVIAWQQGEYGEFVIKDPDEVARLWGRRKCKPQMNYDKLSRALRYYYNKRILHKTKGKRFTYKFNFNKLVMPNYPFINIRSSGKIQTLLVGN
A digest of the protocol: as §1

For another assay, the target named is ETV6 (Homo sapiens, UniProt P41212 1-452). The essentials: as §1
ETV6, sequence (P41212 whole entry): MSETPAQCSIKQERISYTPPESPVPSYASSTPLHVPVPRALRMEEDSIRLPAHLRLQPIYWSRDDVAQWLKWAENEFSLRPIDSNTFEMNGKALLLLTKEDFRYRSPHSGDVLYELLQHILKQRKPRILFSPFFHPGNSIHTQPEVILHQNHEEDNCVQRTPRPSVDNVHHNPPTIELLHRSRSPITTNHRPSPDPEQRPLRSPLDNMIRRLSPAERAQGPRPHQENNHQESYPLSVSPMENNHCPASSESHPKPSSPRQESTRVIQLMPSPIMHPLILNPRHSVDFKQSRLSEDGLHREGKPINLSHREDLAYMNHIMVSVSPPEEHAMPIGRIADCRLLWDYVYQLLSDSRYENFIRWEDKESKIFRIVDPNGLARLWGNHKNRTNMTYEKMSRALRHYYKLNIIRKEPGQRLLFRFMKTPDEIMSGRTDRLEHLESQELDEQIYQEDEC

In the case of TACCGC, the binding signal with ERF was 1.1 fold enrichment (6-mer frequency, TF over GST control); with ETV3L, 1.14 fold enrichment (6-mer frequency, TF over GST control); in the assay with ETS2, 1.05 fold enrichment (6-mer frequency, TF over GST control); with SPDEF it was 1.17 fold enrichment (6-mer frequency, TF over GST control); with ETV7, 1.13 fold enrichment (6-mer frequency, TF over GST control); with ELF5, 1.08 fold enrichment (6-mer frequency, TF over GST control). Besides, the binding signal with ETV3 was 1.12 fold enrichment (6-mer frequency, TF over GST control); in the assay with ETV6, 1.04 fold enrichment (6-mer frequency, TF over GST control).
TGCATC: the binding signal in the assay with ERF is 1.4 fold enrichment (6-mer frequency, TF over GST control); in the assay with ETV3L, 1.34 fold enrichment (6-mer frequency, TF over GST control); in the assay with ETS2, 1.39 fold enrichment (6-mer frequency, TF over GST control); in the assay with SPDEF it was 1.88 fold enrichment (6-mer frequency, TF over GST control); with ETV7, 1.37 fold enrichment (6-mer frequency, TF over GST control); with ELF5, 1.35 fold enrichment (6-mer frequency, TF over GST control). Moreover, the binding signal was 1.29 fold enrichment (6-mer frequency, TF over GST control) with ETV3 and 1.33 fold enrichment (6-mer frequency, TF over GST control) with ETV6.
Consider CTGATC, for which the binding signal with ERF was 1.52 fold enrichment (6-mer frequency, TF over GST control); in the assay with ETV3L, 1.36 fold enrichment (6-mer frequency, TF over GST control); with ETS2, 1.42 fold enrichment (6-mer frequency, TF over GST control); with SPDEF, 1.33 fold enrichment (6-mer frequency, TF over GST control); with ETV7, 1.35 fold enrichment (6-mer frequency, TF over GST control); in the assay with ELF5, 1.32 fold enrichment (6-mer frequency, TF over GST control). In addition, the binding signal was 1.36 fold enrichment (6-mer frequency, TF over GST control) in the assay with ETV3 and 1.23 fold enrichment (6-mer frequency, TF over GST control) in the assay with ETV6.
As for GAACCC, the binding signal in the assay with ERF was 1.03 fold enrichment (6-mer frequency, TF over GST control); with ETV3L, 1.19 fold enrichment (6-mer frequency, TF over GST control); with ETS2, 1.13 fold enrichment (6-mer frequency, TF over GST control); in the assay with SPDEF it was 1.17 fold enrichment (6-mer frequency, TF over GST control); in the assay with ETV7 it was 1.16 fold enrichment (6-mer frequency, TF over GST control); with ELF5 it was 1.14 fold enrichment (6-mer frequency, TF over GST control). In addition, the binding signal with ETV3 was 1.07 fold enrichment (6-mer frequency, TF over GST control); in the assay with ETV6, 1.21 fold enrichment (6-mer frequency, TF over GST control).
On to ACCCGA, for which the binding signal is 1.22 fold enrichment (6-mer frequency, TF over GST control) in the assay with ERF; 1.05 fold enrichment (6-mer frequency, TF over GST control) with ETV3L; 1.07 fold enrichment (6-mer frequency, TF over GST control) in the assay with ETS2; 1.03 fold enrichment (6-mer frequency, TF over GST control) with SPDEF; 1.11 fold enrichment (6-mer frequency, TF over GST control) with ETV7; 1.01 fold enrichment (6-mer frequency, TF over GST control) in the assay with ELF5. Also, the binding signal with ETV3 is 1.05 fold enrichment (6-mer frequency, TF over GST control); with ETV6 it was 1.04 fold enrichment (6-mer frequency, TF over GST control).
For the sequence TGTATC, the binding signal with ERF is 1.39 fold enrichment (6-mer frequency, TF over GST control); in the assay with ETV3L, 1.28 fold enrichment (6-mer frequency, TF over GST control); in the assay with ETS2, 1.42 fold enrichment (6-mer frequency, TF over GST control); with SPDEF, 1.89 fold enrichment (6-mer frequency, TF over GST control); with ETV7, 1.31 fold enrichment (6-mer frequency, TF over GST control); with ELF5 it was 1.51 fold enrichment (6-mer frequency, TF over GST control). Besides, the binding signal with ETV3 was 1.54 fold enrichment (6-mer frequency, TF over GST control); in the assay with ETV6, 1.36 fold enrichment (6-mer frequency, TF over GST control).
As to GAAGCT, the binding signal was 1.59 fold enrichment (6-mer frequency, TF over GST control) with ERF; 1.58 fold enrichment (6-mer frequency, TF over GST control) with ETV3L; 1.54 fold enrichment (6-mer frequency, TF over GST control) with ETS2; 1.51 fold enrichment (6-mer frequency, TF over GST control) with SPDEF; 1.54 fold enrichment (6-mer frequency, TF over GST control) in the assay with ETV7; 1.71 fold enrichment (6-mer frequency, TF over GST control) with ELF5. Also, the binding signal with ETV3 was 1.75 fold enrichment (6-mer frequency, TF over GST control); in the assay with ETV6, 1.59 fold enrichment (6-mer frequency, TF over GST control).

Values taken from PMC7862700, “An all-to-all approach to the identification of sequence-specific readers for epigenetic DNA modifications on cytosine”.
